High-throughput results (PubChem)
This is a sample that favours compounds with a hit; in the whole collection about 9.2% have one here.
SMN2 splice up = SMN2 splice variant enhancement | AID 1458 | Potency, µM (titrated, usually from 46.1 µM), without a hit: at the highest dose activity change, positive = activation, actives largely listed as activators | actives 2.8% (n = 210,000) | HEK293 SMN2-luciferase splicing reporter, luminescence, 30-36 h; note: % of control where 0% means no effect; nearly all actives have a fitted effect of over 55% in size
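HEK293 cells carry an SMN2 […]–luciferase reporter in which exon 7 inclusion puts luciferase in frame. Cells were plated 10-12 h before compound addition, then incubated 30-36 h at 37C. ONE-Glo luminescence was read; sodium butyrate at 4.5 mM final served as control.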
Rab9 prom act = activates the Rab9 promoter; Huh7 Rab9 promoter-luciferase reporter, luminescence, 24 h; Potency, µM (highest dose often 9.22 µM), for the others: top-dose activation, negative = inhibition, most hits filed as activators; actives 2.8% (n = 320,000); AID 485297; note: % of control where 0% means no effect; nearly all actives have a fitted effect of over 60% in size
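Luciferase signal after 10 min detection reagent at ambient indicates Rab9 promoter upregulation; stably transfected Huh7 cells were treated 24 h with compound in DMSO at 37 °C, 5% CO2.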
FLuc counter = inhibits or activates purified firefly luciferase, miR-21 counter-screen. P08659. purified FLuc, Km substrates, luminescence inhibition. Potency, µM (top dose mostly 57.5 µM), inactives show at the top dose activity change, negative = inhibition, usual class: inhibitors. actives 6.9% (n = 360,000). AID 588342;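 note: plate controls were vehicle for no effect and reference inhibitor for full effect; nearly all actives have a fitted effect of over 55% in size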
Target sequence (P08659 whole entry, looked up): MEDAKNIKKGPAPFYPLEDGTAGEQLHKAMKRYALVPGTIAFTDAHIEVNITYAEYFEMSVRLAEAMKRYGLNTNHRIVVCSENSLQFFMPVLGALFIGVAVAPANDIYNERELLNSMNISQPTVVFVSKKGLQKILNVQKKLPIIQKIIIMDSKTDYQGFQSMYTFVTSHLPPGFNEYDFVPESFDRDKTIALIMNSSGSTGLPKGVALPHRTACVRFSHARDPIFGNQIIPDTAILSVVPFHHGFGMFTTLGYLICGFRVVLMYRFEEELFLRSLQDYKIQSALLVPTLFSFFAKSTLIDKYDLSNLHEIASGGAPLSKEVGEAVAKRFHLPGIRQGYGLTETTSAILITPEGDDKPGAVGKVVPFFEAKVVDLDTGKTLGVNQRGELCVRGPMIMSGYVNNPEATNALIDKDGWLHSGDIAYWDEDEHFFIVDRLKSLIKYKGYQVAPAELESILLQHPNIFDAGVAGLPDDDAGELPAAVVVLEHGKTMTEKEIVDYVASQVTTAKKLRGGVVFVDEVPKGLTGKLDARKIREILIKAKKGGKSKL
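Purified P. pyralis luciferase (10nM final) with 10uM D-luciferin and 10uM ATP (Km levels) in 50mM Tris acetate pH 7.5, 10mM Mg acetate, 0.01% Tween-20, 0.05% BSA; qHTS 6-point titration, ~60 µM downward; luminescence read.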
ELG1 DNA repair = blocks ELG1-dependent DNA repair in HEK293T cells | HEK293T ELG1-luciferase reporter, luminescence, 16 h; DNA damage induced by 5-fluorouridine | Potency, µM (top dose mostly 46.1 µM), inactives show at the highest dose activity change, negative = inhibition, most hits filed as inhibitors | actives 2.3% (n = 330,000); note: % is set by controls: 0 for no effect and ±100 for the full control effect; nearly all actives have a fitted effect of over 55% in size
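Cells (2,000 per well) received 5-fluorouridine plus test compound or DMSO and were incubated 16 hr at 37 °C, 5% CO2. Luciferase activity was read by luminescence 30 min after ONE-Glo addition; signal suppression marked inhibition of damage-induced ELG1 function.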
ELG1 genotoxic = induces genotoxicity in HEK293T cells with luciferase-tagged ELG1. HEK293T ELG1-luciferase reporter, luminescence, 16 h. actives 1.3% (n = 330,000). Potency, µM (series often up to 46 µM), without a hit: top-dose activity change, positive = activation, actives largely listed as activators; note: % of control where 0% means no effect; nearly all actives have a fitted effect of over 60% in size
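16 hr compound incubation (37 °C, 5% CO2) of HEK293T cells carrying luciferase-tagged ELG1; luciferase then measured by ONE-Glo luminescence after 30 min at RT.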
NPC1 prom act = activators of NPC1 promoter; actives 2.4% (n = 320,000); Huh7 NPC1 promoter luciferase reporter, 24 h; Potency, µM (series often up to 9.22 µM), for inactives: top-dose activation, most hits filed as activators; note: % of control where 0% means no effect; nearly all actives have a fitted effect of over 60% in size
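NPC1 promoter–luciferase Huh7 cells; 24 h compound; luminescence.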
Numbers without * were called inactive; ? = inconclusive; . = no result given; [ ] = remark or other dose. Calls come from the whole dose curve; as a rule, active = well fitted curve in the direction sought with a large enough effect; inconclusive = small, poorly fitted or top-dose-only effect, or another doubt; inactive = no such curve, though single readings can be large; an effect the other way counts as inactive or inconclusive. Potency is the fitted concentration of half-maximal effect.

SMILES | SMN2 splice up | Rab9 prom act | FLuc counter | ELG1 DNA repair | ELG1 genotoxic | NPC1 prom act
CC(C)=NN/C(N)=N/C(=S)Nc1ccc(C)cc1 | 17% | 22% | 4.8µM* | ? | ? | 2%
O=C(O)c1cc(S(=O)(=O)N2CCOCC2)c[nH]1 | . | 1% | -2% | 23% | 4% | -2%
CC(=O)c1ccc(N2CCN(C(=O)CCCCn3c(=O)[nH]c4ccccc4c3=O)CC2)cc1 | . | . | 2% | . | . | .
Clc1ccc2[nH]c(-c3ccccc3)cc2c1 | ? | 2.5µM* | 11µM* | ? | ? | 3.2µM*
Cc1ccsc1/C=N/NC(=O)c1sccc1C | 11µM* | 3.2µM* | 5.4µM* | ? | ? | 2.5µM*
O=c1oc(-c2ccccc2)nc2sc3c(c12)CCC3 | ? | 10% | 2.4µM* | ? | 0% | -1%
COc1c(C(=O)NNC(=O)c2ccccc2)csc1Br | . | 2.8µM* | 11µM* | ? | ? | ?
CCOC(=O)COC(=O)c1ccc(O)cc1 | -1% | -4% | -16% | 5% | 9% | -2%
O=C(Nc1ncccc1O)c1ccc(OCC2CCCO2)cc1 (centres undefined) | . | 0.79µM* | 7.6µM* | ? | 1.2µM* | 0.79µM*
COc1ccc(CNCCC(c2ccccc2)C2CCOC(C)(C)C2)cc1 (centres undefined) | -32% | 0% | 1% | -14% | -9% | -3%
CC(=O)Nc1ccc(N2CCCCC2)cc1 | -10% | 10% | -14% | 12% | 7% | 13%
Cc1cccc(-c2nc(-c3ccncc3)no2)c1 | . | 1.4µM* | 3µM* | ? | 9.2µM* | 1.6µM*
CC(=O)c1c(C)[nH]c(C(=O)N2CCN(S(=O)(=O)c3ccc(C)cc3C)CC2)c1C | . | -7% | 0% | ? | 1% | 0%
CC(=O)Nc1ccc(C2=CC(=O)CC(C)(C)C2)cc1 | . | -3% | -11% | ? | 8% | 0%
Cc1cc([N+](=O)[O-])cc(/C=N/n2c(C)nc3ccccc3c2=O)c1O | . | -1% | 3% | ? | 1% | 1%
CN=c1nc(-c2ccccc2)n(-c2ccccc2)s1 | ? | -12%[46.1 µM] | 15µM* | ? | ? | -5%[46.1 µM]
CCNC(=O)COC(=O)c1ccc(-c2nc3ccccc3s2)s1 | 13µM* | ? | 1.3µM* | ? | ? | 17%
O=[N+]([O-])c1cccc(-c2ccc(/C=N/Nc3nc(N4CCCCC4)nc(N4CCCCC4)n3)o2)c1 | -37% | 3% | -7% | ? | -7% | -4%
C=CCC[C@@H](Cc1ccc(F)cc1)C(=O)OC[C@@H](Cc1c[nH]c2ccccc12)NC(=O)[C@H](CC=C)CC(=O)N(CCO)Cc1ccccc1 | . | . | . | 18µM* | -12% | .
Cc1ccn2c(Nc3ccc4c(c3)OCO4)c(-c3ccco3)nc2c1 | 15% | . | 6µM* | . | . | .
O=C(c1ccco1)N1CCN(C(=O)c2cc(-c3ccccn3)nc3ccc(Cl)cc23)CC1 | -1% | -9% | 19µM* | 10µM* | -12% | -3%
Cc1ccc(N(CCC#N)C(=O)CCl)cc1C | -117% | -42% | 12% | 18µM* | -10% | -35%
Cc1ccc(NC(=O)CCOc2ccccc2)cc1 | . | 3.5µM* | 13µM* | ? | ? | ?
Clc1cccc(-c2cc3nc4c(c(N5CCNCC5)n3n2)CCCC4)c1 | -125% | 1% | ? | ? | 1% | -9%
Cc1cccc(C(=O)O/N=C(\N)c2ccc(Br)cc2)c1 | 28% | 0.71µM* | 3µM* | ? | 11µM* | 0.56µM*
SMILES | SMN2 splice up | Rab9 prom act | FLuc counter | ELG1 DNA repair | ELG1 genotoxic | NPC1 prom act
O=C(CC(SCCO)c1ccc2c(c1)OCO2)c1ccco1 (centres undefined) | -5% | ? | 4.8µM* | 19% | ? | ?
COCCn1c(=O)c(-c2ccc(Cl)cc2)nc2cnc(Oc3ccc(OC)cc3)nc21 | 2% | . | . | . | . | .
Cc1cc(NS(C)(=O)=O)c(=O)n(Cc2c(F)cccc2Cl)c1 | . | -2% | -3% | -5% | -2% | 0%
O=C(O)c1ccccc1C(=O)Nc1cc(-c2ccccc2)[nH]n1 | . | 7% | ? | 19% | 2% | 1%
CC(=O)c1ccc(NC(=O)Nc2ccc3c(c2)nc(C)n3C)cc1 | ? | 3.2µM* | 19µM* | ? | ? | ?
COC(=O)c1sc(NC(=O)c2ccc(C)o2)nc1C | 1.6µM* | 2.8µM* | 5.4µM* | ? | ? | ?
CCCn1nnc(NC(=O)c2ccc(Br)cc2)n1 | 14µM* | 4µM* | ? | ? | 9.2µM* | ?
COCCNC(=O)c1ccccc1NC(=O)c1nsc2ccccc12 | . | . | 19µM* | . | . | .
CCCC(=O)C1=C(c2ccc(C)cc2)N(C(=O)CCC)n2cnnc2S1 | . | . | 2% | . | . | .
COc1ccc(NC(=O)C2=CN3CCS(=O)(=O)N=C3C=C2)c(OC)c1 | . | -8% | -2% | ? | -1% | -2%
Cc1cccc(NC(=S)NNC(=O)c2csc(C)c2)c1 | . | ? | 8.5µM* | ? | 14% | 14%
CCOc1ccccc1OCC(=O)Nc1nc2ccccc2[nH]1 | 11% | 12% | 15µM* | -5% | -3% | -1%
COc1cc(C(=O)Nc2ccc3nc4n(c(=O)c3c2)CCCC4)ccc1Br | . | -1% | 0% | -5% | -3% | -2%
Cc1ccc(-c2cnc(-c3ccncc3)o2)cc1 | 22µM* | ? | 6.7µM* | ? | 18µM* | ?
CC[N+]1(CC)CC2=Cc3c(ccc4ccccc34)C(C)C2C1 (centres undefined) | . | 1% | -2% | ? | -22% | -1%
COc1cc(/C=C2\C(=O)N(c3ccc(NC(C)=O)cc3)N=C2c2ccccc2)ccc1O | 5% | -6% | 17µM* | 12% | 6% | -1%
Cc1oc2ccc(O)cc2c1C(=O)c1ccc([N+](=O)[O-])cc1 | -17% | -1% | 2% | ? | -6% | 0%
COc1ccccc1CCNC(=O)c1cccc(S(=O)(=O)N2CCc3ccccc3C2)c1 | . | 0% | 0% | -12% | 1% | 0%
COc1ccc(-c2ccc(CCC(=O)O)n2CC(=O)Nc2cccc(C(F)(F)F)c2)cc1 | 0% | . | ? | . | . | .
CC1=CCC2CC1C2(C)C (centres undefined) | 0% | . | . | . | . | .
Cc1ccc(CNC(=O)c2cccc3c2C(=O)c2ccc(N4CCCCC4)cc2S3(=O)=O)cc1 | . | 2% | ? | ? | -1% | 13%
